The values below come from PubChem BioAssay (Tox21).

Several values for one entry are separate records, joined by “and”; a condition that tells them apart may be missing. Equal entries are not always repeated. Records with an inconclusive call do not appear. Some structures have more than one record in an assay (separate samples or runs), and their calls can disagree. Activity calls are given as the source filed them. Unless noted, the call rests on the fitted dose curve; in most records, active means well fitted curve in the direction sought with a large enough effect in the repeat runs; inconclusive means weak or mixed curves; inactive means no such curve, though single readings can be large; an effect the other way counts as inactive or inconclusive.

Test [1] can be described thus: A CellTox Green Cytotoxicity Assay to monitor cytotoxicity in HEK293 cells - 32 hour (AID 1224881). Further: nearly all actives have a fitted effect of over 40% in size. Further: potency means the concentration at half of the fitted maximal effect. In outline:
(§1)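 Cells (HEK293, 600/well) and dye reagent are dispensed together. After 5 h at 37 C, 23 nL compound is pinned in. Plates stay at 37 C for 40 h with fluorescence read at 0h, 8h, 16h, 24h, 32h and 40h.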

A short description of test [2]: A CellTox Green Cytotoxicity Assay to monitor cytotoxicity in HepG2 cells - 0 hour (AID 1224882). Further: nearly all actives have a fitted effect of over 35% in size. Summed up: (§2)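 Cells and non-lytic dye reagent are dispensed together (600 HepG2 cells/well) and incubated 5 h before DMSO compound transfer. Kinetic fluorescence is then recorded in the same wells during 40 h at 37 C.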
Test [3] in a line: A CellTox Green Cytotoxicity Assay to monitor cytotoxicity in HepG2 cells - 32 hour (AID 1224883). Further: nearly all actives have a fitted effect of over 50% in size. Further: potency means the concentration at half of the fitted maximal effect. Summed up:
as §2

The nature of test [4]: A CellTox Green Cytotoxicity Assay to monitor cytotoxicity in HEK293 cells - 8 hour (AID 1224884). Further: nearly all actives have a fitted effect of over 35% in size. Summed up:
as §1

The nature of test [5]: qHTS RealTime-Glo MT Cell Viability Assay in HepG2 cells - 16 hour (AID 1224885). Further: nearly all actives have a fitted effect of over 50% in size. Further: potency means the concentration at half of the fitted maximal effect. In outline: (§3)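 Cells + NanoLuc/prosubstrate dispensed (600 cells/well) → 5 h at 37 C/5% CO2 → compounds in DMSO transferred → 40 h incubation at 37 C, luminescence read at 0, 8, 16, 24, 32, 40 h.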
For orientation: In qHTS, concentration-response curves come from the screen itself.

A short description of test [6]: qHTS RealTime-Glo MT Cell Viability Assay in HEK293 cells - 24 hour (AID 1224886). Further: nearly all actives have a fitted effect of over 50% in size. Further: potency means the concentration at half of the fitted maximal effect. Summed up:
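Tox21 10K qHTS, HEK293, 600 cells/well, RealTime-Glo reagent co-dispensed with cells; 5 h preincubation, compound by pintool, 37 C, luminescence at 0–40 h.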

Test [7] can be described thus: qHTS RealTime-Glo MT Cell Viability Assay in HEK293 cells - 8 hour (AID 1224887). Further: nearly all actives have a fitted effect of over 50% in size. Further: potency means the concentration at half of the fitted maximal effect. In outline: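 Real-time viability in HEK293: signal arises when living cells convert a prosubstrate for NanoLuc in the medium, so luminescence tracks viable cell number. Compound (23 nL, DMSO) added 5 h post-seeding; kinetic reads at 0–40 h, 37 C.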
The nature of test [8]: A CellTox Green Cytotoxicity Assay to monitor cytotoxicity in HEK293 cells - 16 hour (AID 1224888). Further: nearly all actives have a fitted effect of over 35% in size. Further: potency means the concentration at half of the fitted maximal effect. In outline:
as §1

A short description of test [9]: qHTS RealTime-Glo MT Cell Viability Assay in HepG2 cells - 0 hour (AID 1224889). Further: nearly all actives have a fitted effect of over 50% in size. In outline:
as §3

Test [10] is described as follows: A CellTox Green Cytotoxicity Assay to monitor cytotoxicity in HepG2 cells - 8 hour (AID 1224890). Further: nearly all actives have a fitted effect of over 45% in size. Further: potency means the concentration at half of the fitted maximal effect. In outline:
as §2

Test [11] can be described thus: qHTS assay to identify small molecule antagonists of the estrogen receptor alpha (ER-alpha) signaling pathway using the BG1 cell line in the presence of 0.1 nM 17-beta-estradiol - cell viability counter screen (AID 1259241). Further: nearly all actives have a fitted effect of over 40% in size. Further: potency means the concentration at half of the fitted maximal effect. Summed up: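 CellTiter-Fluor read (30 min, 37C) on ER-alpha/ERE-luc VM7Luc4E2 cells; 22 hr compound treatment; agonist 0.1 nM E2 final; same-well multiplex.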

Test [12] is described as follows: qHTS assay to identify small molecule antagonists of the androgen receptor (AR) signaling pathway using the MDA cell line in the presence of 0.5 nM R1881 - cell viability counter screen (AID 1259242). Further: nearly all actives have a fitted effect of over 45% in size. Further: potency means the concentration at half of the fitted maximal effect. Summed up: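 Steps: plate MDA-kb2 cells, rest 5 hr at 37C without CO2; pin in compounds in DMSO; add R1881 to 0.5 nM final; incubate 16 hr; add CellTiter-Fluor, 30 min; read fluorescence.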

Test [13] can be described thus: qHTS assay to identify small molecule HDAC inhibitors (AID 1259364).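 Further: wild-type HCT-116 cells with endogenous class I/II HDAC activity; top concentration of the series differs between compounds; nearly all actives have a fitted effect of over 45% in size.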 Summed up: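 Cells (HCT-116, wild type) are seeded at 1,500 per well, incubated overnight, treated with compound in DMSO for 2 hr, then developed with HDAC-Glo I/II reagent for 30 min at room temperature.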
Test [14] can be described thus: qHTS assay to identify small molecule agonists of the sonic hedgehog signaling (Shh) pathway - cell viability counter screen (AID 1259366). Further: nearly all actives have a fitted effect of over 50% in size. Further: potency means the concentration at half of the fitted maximal effect. In outline: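 Fluorescence from CellTiter-Fluor reports live cells in this counter screen. NIH/3T3-derived Gli1-Luc reporter cells receive test compounds for 24hr at 37C; reagent goes in at 23hr.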
Test [15] can be described thus: qHTS assay to identify small molecule antagonists of the sonic hedgehog signaling (Shh) pathway - cell viability counter screen (AID 1259367). Further: nearly all actives have a fitted effect of over 55% in size. Further: potency means the concentration at half of the fitted maximal effect. Summed up:
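Cytotoxicity was assessed in parallel with Shh reporter activity by measuring live-cell protease fluorescence (CellTiter-Fluor) in NIH/3T3 cells stably carrying Gli1-Luc, treated with compound under conditioned medium stimulation for 23 hr plus 1 hr reagent incubation.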

A short description of test [16]: qHTS assay to identify small molecule HDAC inhibitors - cell viability counter screen (AID 1259365). In outline: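 To flag cytotoxic hits, 1,500 wild-type HCT-116 cells per well, plated the day before, receive test compounds for 2hr at 37 C before CellTiter-Glo reagent and a luminescence read.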
A short description of test [17]: qHTS assay to identify small molecule agonists of the sonic hedgehog signaling (Shh) pathway (AID 1259368; calls by dose curve;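 further: NIH/3T3-derived 3T3Gli1-Luc cells carrying a stable Gli1-driven firefly luciferase reporter; series mostly up to about 92 µM; nearly all actives have a fitted effect of over 15% in size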). In outline: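 Cells of a mouse NIH/3T3 clone stably expressing luciferase under the Gli1 transcriptional response element are exposed to test chemicals for 24 hr at 37 C. Pathway activation is detected as a rise in luminescence.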
Test [18] has as its target Estrogen receptor (Homo sapiens) (UniProt P03372). As to the kind of experiment: qHTS assay to identify small molecule antagonists of the estrogen receptor alpha (ER-alpha) signaling pathway using the BG1 cell line in the presence of 0.1 nM 17-beta-estradiol (AID 1259244). Further: nearly all actives have a fitted effect of over 50% in size. Further: potency means the concentration at half of the fitted maximal effect. Summed up: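 Antagonist mode: compounds in DMSO are pinned onto VM7Luc4E2 reporter cells, 0.1 nM final 17beta-estradiol is added, and after 22 h at 37C luciferase luminescence is measured with ONE-Glo.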

Test [19] is described as follows: qHTS assay to identify small molecule phospholipidosis (PLD) inducers (AID 1259344; active means well fitted curve in the direction sought with a large enough effect; an effect the other way counts as inactive or inconclusive). Summed up: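 Cells (HepG2, 900 per well) attach for 4 h, receive LipidTOX Red and compound together, incubate 24 h at 37 C, are fixed 30 min with paraformaldehyde/Hoechst, then imaged at one site per well.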
Test [20] addresses Androgen receptor (Homo sapiens) (UniProt P10275). As to the kind of experiment: qHTS assay to identify small molecule antagonists of the androgen receptor (AR) signaling pathway using the MDA cell line in the presence of 0.5 nM R1881 (AID 1259243). In outline: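 Stably transfected MDA-kb2 cells express luciferase from an MMTV promoter bearing both AR and GR response elements. Compounds plus 0.5 nM R1881 (final) were incubated 16 hr at 37C without CO2, then luminescence measured.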

Sequence of Estrogen receptor (Homo sapiens) (P03372 whole entry, looked up): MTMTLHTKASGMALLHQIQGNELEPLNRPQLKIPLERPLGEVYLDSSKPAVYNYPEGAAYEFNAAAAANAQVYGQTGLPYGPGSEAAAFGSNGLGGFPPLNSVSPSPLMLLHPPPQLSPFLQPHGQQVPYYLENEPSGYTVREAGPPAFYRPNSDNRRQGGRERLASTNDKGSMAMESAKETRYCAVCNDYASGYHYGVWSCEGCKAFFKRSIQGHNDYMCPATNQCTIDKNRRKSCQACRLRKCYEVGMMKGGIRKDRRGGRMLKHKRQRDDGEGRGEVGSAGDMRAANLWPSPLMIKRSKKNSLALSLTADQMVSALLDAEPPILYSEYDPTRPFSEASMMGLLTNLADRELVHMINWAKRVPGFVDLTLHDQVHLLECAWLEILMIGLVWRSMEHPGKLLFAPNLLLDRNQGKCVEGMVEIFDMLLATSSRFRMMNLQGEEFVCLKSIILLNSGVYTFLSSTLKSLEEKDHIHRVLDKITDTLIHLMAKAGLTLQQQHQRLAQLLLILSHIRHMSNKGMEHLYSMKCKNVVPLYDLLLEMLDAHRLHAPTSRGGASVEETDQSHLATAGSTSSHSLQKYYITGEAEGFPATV
Sequence of Androgen receptor (Homo sapiens) (P10275 whole entry, looked up): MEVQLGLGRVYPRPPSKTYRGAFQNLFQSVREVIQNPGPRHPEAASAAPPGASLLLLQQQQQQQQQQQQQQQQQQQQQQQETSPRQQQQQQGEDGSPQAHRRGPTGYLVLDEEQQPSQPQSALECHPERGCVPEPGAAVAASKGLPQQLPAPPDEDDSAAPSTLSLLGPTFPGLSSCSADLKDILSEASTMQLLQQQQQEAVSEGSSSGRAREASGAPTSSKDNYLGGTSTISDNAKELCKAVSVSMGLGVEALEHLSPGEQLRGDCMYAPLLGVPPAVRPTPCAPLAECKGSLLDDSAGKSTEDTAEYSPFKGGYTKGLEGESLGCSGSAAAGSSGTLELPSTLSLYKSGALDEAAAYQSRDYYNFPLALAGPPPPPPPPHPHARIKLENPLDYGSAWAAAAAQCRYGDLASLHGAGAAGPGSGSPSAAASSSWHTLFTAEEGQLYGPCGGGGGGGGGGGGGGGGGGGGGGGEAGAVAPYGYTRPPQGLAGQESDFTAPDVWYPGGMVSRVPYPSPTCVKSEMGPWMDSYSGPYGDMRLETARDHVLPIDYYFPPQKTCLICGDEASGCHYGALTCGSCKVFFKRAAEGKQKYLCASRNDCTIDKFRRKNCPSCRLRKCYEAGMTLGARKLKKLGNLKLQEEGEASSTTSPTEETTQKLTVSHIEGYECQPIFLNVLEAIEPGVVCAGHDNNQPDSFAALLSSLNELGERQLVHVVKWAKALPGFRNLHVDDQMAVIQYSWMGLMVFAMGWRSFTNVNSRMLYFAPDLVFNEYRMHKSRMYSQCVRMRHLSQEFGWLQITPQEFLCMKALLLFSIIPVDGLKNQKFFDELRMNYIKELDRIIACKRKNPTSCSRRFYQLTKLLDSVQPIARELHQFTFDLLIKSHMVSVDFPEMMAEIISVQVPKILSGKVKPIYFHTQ

Take `COP(=O)(NC(C)=O)SC` (centres undefined): the Potency result in test [1], in test [2], in [3], in test [4], in test [5] and in test [6] was “inactive” throughout. The Potency result in test [7], in [8], in test [9], in test [10], in [11] and in test [12] was “inactive” each time. Further, the Potency entry in [13] and in test [14] was “inactive” each time. The Potency in [15] was 68.7 µM (active) and inactive.
Take `CCNc1nc(Cl)nc(NC(C)(C)C#N)n1`: the Potency result in [1], in [2], in test [3], in test [4], in test [5] and in [6] was “inactive” throughout. In addition, the Potency result in test [7], in test [8], in [9], in [10], in test [11] and in test [12] was “inactive” each time. The Potency result in test [13], in test [16], in test [14], in test [15] and in test [17] was “inactive” each time.
For `CC[n+]1c(-c2ccccc2)c2cc(N)ccc2c2ccc(N)cc21`, the Potency result in [1], in test [2], in test [3], in [4], in test [5] and in test [8] was “inactive” throughout. The Potency result in test [9], in test [10], in test [13] and in [17] was “inactive” each time. Also, the Potency was 6.89 µM (active) and 9.52 µM (active) in [6]; 34.5 µM (active) in test [7]; 30.5 µM (active) in test [11]; 24.2 µM (active) and 13.3 µM (active) in test [12]; 27.2 µM (active) and 21.1 µM (active) in test [18]; 54.2 µM (active) and inactive in [14]. Further, the Potency in test [15] was 48.3 µM (active) and inactive. Besides, the compound was classed as inactive in [19].
Take `O=[N+]([O-])c1ccc(Cl)c([N+](=O)[O-])c1`: the Potency was 19.8 µM (active) and 24.5 µM (active) in [1]; 35.2 µM (active) and 24.5 µM (active) in [3]; 39.5 µM (active) and 17.4 µM (active) in test [5]; 11.1 µM (active) and 12.3 µM (active) in test [6]; 14 µM (active) and 17.4 µM (active) in test [7]; 61.7 µM (active) in test [10]. Moreover, the Potency in test [11] is 27.7 µM (active) and 54.5 µM (active); in [12], 24.7 µM (active) and 21.7 µM (active); in [20], 12.4 µM (active); in test [18] it was 31.1 µM (active) and 43.3 µM (active); in test [14], 5.53 µM (active) and 13.7 µM (active); in test [15], 3.92 µM (active) and 10.9 µM (active). Besides, the Potency entry in test [2], in [4], in [8], in test [9], in [13] and in test [17] was “inactive” in each case.
Take `ClCc1ccccn1`: the Potency entry in test [1], in test [2], in test [3], in test [4], in test [5] and in [6] was “inactive” each time. Further, the Potency entry in [7], in [8], in test [9], in test [10], in [11] and in [18] was “inactive” each time. In addition, the Potency entry in [13], in test [15] and in test [17] was “inactive” in each case.
With `[Cl-].[Cl-].[Cl-].[Fe+3]`, the Potency entry in [1], in test [2], in test [3], in test [4], in test [5] and in test [6] was “inactive” each time. For the same compound, the Potency entry in test [7], in test [8], in test [9], in [10], in test [11] and in test [12] was “inactive” throughout. The Potency entry in test [13], in [16], in [14], in test [15] and in test [17] was “inactive” in each case.
In the case of `CC(C)(c1ccccc1)c1ccc(O)c(C(C)(C)c2ccccc2)c1`, the Potency in test [1] was 38.5 µM (active) and 43.6 µM (active); in test [3], 48.5 µM (active) and 43.6 µM (active); in test [5], 54.4 µM (active) and 43.6 µM (active); in [6], 19.3 µM (active) and 30.9 µM (active); in test [7] it was 21.7 µM (active) and 30.9 µM (active); in test [8] it was 43.2 µM (active). The Potency is 48.5 µM (active) and 49 µM (active) in [10]; 61.1 µM (active) in [11]; 60.6 µM (active) in test [18]; 60.6 µM (active) and 43.3 µM (active) in test [15]. Further, the Potency entry in [2], in [4], in [9], in test [13] and in test [16] was “inactive” throughout.
On to `c1ccc2c(c1)Nc1ccccc1S2`, for which the Potency entry in [1], in [2], in test [3], in test [4], in test [5] and in test [8] was “inactive” in each case. For the same compound, the Potency entry in test [9], in test [10], in test [11], in [18], in test [13] and in [16] was “inactive” in each case. Further, the Potency result in [15] is “inactive”. Moreover, the Potency in test [6] was 11 µM (active) and 10.7 µM (active); in [7], 13.8 µM (active) and 10.7 µM (active). The call in test [19] was inactive.
Take `ClC(Cl)(Cl)Br`: the Potency entry in test [1], in test [2], in [3], in test [4], in [5] and in test [6] was “inactive” in each case. Moreover, the Potency result in test [7], in [8], in test [9], in test [10], in [11] and in [13] was “inactive” each time. The Potency entry in test [16], in [14] and in test [15] was “inactive” throughout.
For `ClC(Cl)=C(Cl)C(Cl)=C(Cl)Cl`, the Potency result in test [1], in test [2], in test [3], in test [4], in test [5] and in test [6] was “inactive” each time. In addition, the Potency entry in [7], in test [8], in test [9], in test [10], in test [11] and in [12] was “inactive” in each case. Moreover, the Potency result in [18], in test [13], in test [16], in test [14], in test [15] and in [17] was “inactive” in each case.
On to `C[N+](C)(C)C`, for which the Potency entry in [1], in [2], in test [3], in test [4], in test [5] and in [6] was “inactive” each time. The Potency entry in test [7], in [8], in [9], in test [10], in test [11] and in test [12] was “inactive” each time. Also, the Potency result in [18], in [13], in test [16], in test [14] and in [15] was “inactive” in each case.
Regarding `COc1ccc(C=O)cc1OC`, the Potency result in [1], in test [2], in test [3], in test [4], in [5] and in [6] was “inactive” in each case. In addition, the Potency entry in [7], in [8], in [9], in test [10], in test [11] and in test [12] was “inactive” throughout. In addition, the Potency result in [18], in test [13], in test [16], in [14], in test [15] and in test [17] was “inactive” in each case.
